Results as given in the supplement of paper PMC6522484.
± gives the standard deviation of the averaged measurements.

system: DLD1; assay: cell viability (CellTiter-Glo) relative to plate median (fraction of plate median); higher = more viable cells; conditions: 5 µM; treatment time 24 h; reporter: 7TFP
Outline: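 After seeding in 384-well plates, colorectal cancer cell lines carrying stable lentiviral TCF/Wnt firefly luciferase reporters (7TFP or TCF4/Wnt) were left 24 h. Library compounds were then added at a final 5 µM for 24 h. A Tecan F500 reader measured firefly luciferase or CellTiterGlo luminescence on parallel plates, with each well normalised to the plate median by webcellHTS2 (additive, no log transformation), and two independent replicates averaged.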

`CC1(C)[C@@H](OC(=O)CCC(=O)O)CC[C@]2(C)[C@H]3C(=O)C=C4[C@@H]5C[C@@](C)(C(=O)O)CC[C@]5(C)CC[C@@]4(C)[C@]3(C)CC[C@@H]12` and `CC(=O)OCC(=O)[C@@]12OC3(CCCC3)O[C@@H]1C[C@H]1[C@@H]3CCC4=CC(=O)C=C[C@]4(C)[C@@]3(F)[C@@H](O)C[C@@]12C` are within error of each other in cell viability: 1 ± 0.011 for the first, 0.985 ± 0.021 for the second.

`CCC(C)C(N)=O` (stereo unspecified) [2-Methylbutyramide] and `CC(=O)NO` are within error of each other in cell viability: 1.06 ± 0.028 for the first, 1.035 ± 0.0071 for the second.

`C=CCSSSCC=C` and `NCCc1c[nH]cn1` are within error of each other in cell viability: 1.05 ± 0.09 for the first, 1.06 ± 0.028 for the second.

`Cc1cc(O)c(C=O)c2c1C(=O)Oc1c(COC(=O)/C=C/C(=O)O)c(O)c(C(=O)O)c(C)c1O2` and `COc1cc(O)c2c(c1)C(=O)c1cc(C)cc(O)c1C2=O` are within error of each other in cell viability: 0.992 ± 0.026 for the first, 0.973 ± 0.017 for the second.

`O=C(O)[C@@H](O)[C@H](O)[C@H](O)[C@@H](O)C(=O)O` and `CC(=O)Oc1cccc(O)c1` are within error of each other in cell viability: 0.971 ± 0.023 for the first, 1.01 ± 0.095 for the second.

First: Nc1nc2c(ncn2[C@H]2C[C@H](O)[C@@H](CO)O2)c(=O)[nH]1 [Desoxyguanosin]
Second: N=c1ccn2c(n1)O[C@H]1[C@H](O)[C@@H](CO)O[C@H]12
The cell viability of the first is lower: 1 ± 0.013 for the first, 1.16 ± 0.078 for the second.

`CC(=O)/C=C\[C@@H]1[C@@]2(C)CCCC(C)(C)C2CC[C@@]1(C)O` (stereo partly specified) and `CC(=O)Oc1ccc2c(c1C(C)C)CCC1C(C)(C)CCC[C@]21C` (stereo partly specified) are within error of each other in cell viability: 1 ± 0.025 for the first, 1.18 ± 0.22 for the second.

`CCCOc1ccccc1-c1nc2[nH]nnc2c(=O)[nH]1` and `CC#C[C@]1(O)CC[C@H]2[C@@H]3CCC4=CC(=O)CCC4=C3[C@@H](c3ccc(N(C)C)cc3)C[C@@]21C` are within error of each other in cell viability: 0.985 ± 0.035 for the first, 0.972 ± 0.023 for the second.
